Where “and” joins values, the source holds several entries; their conditions need not be identical. Identical values can stand only once. This is part of a sample that, as a whole, favours compounds with a hit. Of some 83,000 tested, about 20% had one in any assay.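 Treatment: one concentration, 48 hours, 96-well format. Scoring: percent growth, with anything below 10 considered active.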 Calls of active or inactive are those of the source.
tested on: UACC-62 melanoma; test: NCI-60 one-dose screen, 48 h (100 = growth as untreated, 0 = no growth, -100 = all killed); settings: 10 µM unless noted

Structure (SMILES) | growth
C=C1C(=O)OC2CC1C(OC(=O)/C=C/c1ccccc1)C/C(C)=C/CC/C(C)=C/CCC2(C)O (stereo not given) | -95.6% [100 µM] (active) and -90.1% [100 µM] (active)
Fc1cccc(F)c1C1SCc2nc3cc4ccccc4cc3n21 (stereo not given) | 21.7% [100 µM] (inactive) and 19.9% [100 µM] (inactive)
COc1ccc(OC)c(Cc2cnc3nc(N)nc(N)c3c2C)c1 | 1.25% [100 µM] (active) and -100% [100 µM] (active)
CC1=C(C2=C(C)C(=O)C(=O)c3cc(C)ccc32)c2ccc(C)cc2C(=O)C1=O | -92.5% [100 µM] (active) and -100% [100 µM] (active)
CC1(C)CCC2(C(=O)O)C(O)CC3(C)C(=CCC4C5(C)CCC(OC6OCC(O)C(O)C6OC6OCC(O)C(O)C6OC6OCC(O)C(OC7OC(CO)C(O)C(O)C7O)C6O)C(C)(C)C5CCC43C)C2C1 (stereo not given) | 97.8% [100 µM] (inactive) and 5.39% [100 µM] (active)
CC(C)(C)N/N=C(/Cc1nc2c3c(ccc2[nH]c1=O)C(=O)c1ccccc1C3=O)C(=O)NC1=C(Cl)C(=O)c2ccccc2C1=O | 22.1% [100 µM] (inactive) and 1.57% [100 µM] (active)
O=C(O)CCCOc1cc(-c2ccccc2F)nc2cc3c(cc12)OCO3 | 11.6% [100 µM] (inactive) and -54.7% [100 µM] (active)
COc1ccc2nc3c4c(nccc4c2c1)-c1ncccc1C3=O | -95.8% [50 µM] (active) and -100% [50 µM] (active)
O=Cc1ccc(-c2ccc(-c3ccc(CO)s3)o2)s1 | -65% [100 µM] (active) and -100% [100 µM] (active)
Cn1c(COC(=O)NC2CCCCC2)c(COC(=O)NC2CCCCC2)c2ccc3cc(Cl)c(Cl)cc3c21 | -50.6% [100 µM] (active)
Cc1cc(O)c2c(c1)C(=O)C(c1c(C)cc3c(c1O)C(=O)C1OC1C3=O)=CC2=O (stereo not given) | -91.9% [100 µM] (active) and -93.6% [100 µM] (active)
S=C1NC2=C(COc3ccccc32)C(c2ccc(Cl)cc2)N1 (stereo not given) | -56.9% [100 µM] (active) and -100% [100 µM] (active)
N=C1C(=N)c2ccccc2-c2ccccc21 | 53.6% [100 µM] (inactive) and -56.4% [100 µM] (active)
Cc1ccc(NC(=S)C#N)cc1Cl | -35.5% [100 µM] (active) and -95.7% [100 µM] (active)
CC1=C(Cl)C[C@@H](/C(C)=C\Cl)O[C@@]1(O)C(Br)Br | 70.8% [100 µM] (inactive) and -44.8% [100 µM] (active)

Source: PubChem BioAssay (NCI)
